ClpP mod – qHTS Assay for Activators of ClpP; ATP-dependent Clp protease proteolytic subunit (Bacillus subtilis (strain 168)), P80244; purified B. subtilis ClpP, FRET peptide cleavage, 20 min; Potency, µM (titrated, usually from 57.5 µM), inactives show at the highest dose activity change, negative = active; 340,000 compounds, 1.9% hits; AID 651965, 2013; active means well fitted falling curve with a large enough effect; inconclusive means small, poorly fitted or top-dose-only effect; inactive means no such curve, though single readings can be large or run the other way; further: the source files actives as falling curves though it sought activators and does not explain the sign; nearly all actives have a fitted effect of over 65% in size
Target sequence (P80244 whole entry, looked up): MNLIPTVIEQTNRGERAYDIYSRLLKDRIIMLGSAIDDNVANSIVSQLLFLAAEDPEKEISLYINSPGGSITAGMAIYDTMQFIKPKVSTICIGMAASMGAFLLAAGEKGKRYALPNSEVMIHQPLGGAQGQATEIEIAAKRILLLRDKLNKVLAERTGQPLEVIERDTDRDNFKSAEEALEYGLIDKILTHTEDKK
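ClpP 10 microg/mL final, pH 8 Tris/KCl buffer with BSA, glycerol, Tween-20; compound pinned in; FRET-FV substrate; RT 20 min; Ex320/Em430; ΔFRET vs ADEP 5.8 microM, DMSO, no enzyme.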
FUS yeast rescue – qHTS for Suppressors of FUS Proteinopathy: Primary screen using FUS-linked yeast assay; S. cerevisiae FUS-expressing, growth rescue, OD600, 24 h; Potency, µM (top dose mostly 76.6 µM), usual class: activators; 390,000 compounds, 0.24% hits;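 further: plate controls were DMSO vehicle for no effect and reference control for full effect; nearly all actives have a fitted effect of over 55% in size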
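Restored growth of FUS-toxic S. cerevisiae, read as 600 nm absorbance after 24 h at 30C in galactose medium (starting OD 0.005). Controls CP55940 and DMSO.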
aSyn yeast inh – qHTS of alpha-syn Inhibitors; Yeast expressing alpha-synuclein, growth rescue, BacTiter-Glo, 24 h; Potency, µM (titrated, usually from 46.1 µM), without a hit: at the top dose growth rescue (activation), usual class: activators; 370,000 compounds, 0.14% hits; AID 652106, 2013; further: % of control where 0% means no effect; nearly all actives have a fitted effect of over 65% in size
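Galactose-induced alpha-syn yeast (OD600=0.02, raffinose-pregrown) + pinned cpd, 24 hr, 30 deg C; growth by BacTiter-Glo luminescence. Growth restoration scores as activation.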
TDP43 rescue – qHTS of TDP-43 Inhibitors | TDP-43 expressing yeast growth rescue, BacTiter-Glo, 24 h | 410,000 compounds, 1.8% hits | Potency, µM (doses to about 46.1 µM), without a hit: at the top dose growth rescue (activation), usual class: activators; further: % of control where 0% means no effect; nearly all actives have a fitted effect of over 50% in size
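Growth rescue of TDP-43-toxic yeast measured as ATP luminescence (BacTiter-Glo). Cells grown to mid-log in raffinose, induced in galactose at OD600=0.02, exposed to compound 24 hr at 30 deg C.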
MmCpn inh – Inhibitors of TCP-1 ring complex (TRiC) of Methanococcus maripaludis (MmCpn): qHTS; Chaperonin Mm-Cpn (Methanococcus maripaludis); purified Mm-Cpn ATPase, ADP Transcreener TR-FRET; Potency, µM (series often up to 76.9 µM), for the others: at the top dose activity, negative = inhibition, usual class: inhibitors; 330,000 compounds, 0.031% hits; AID 504842, 2011; further: on the % scale 0 is the no-effect control and ±100 the full control effect; nearly all actives have a fitted effect of over 80% in size
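Measured: ADP formation by purified Mm-CPN. Conditions: 25 nM protein, 10 uM ATP, Tris pH 7.4 with Mg2+, K+ and DTT, 37°C for 30 min. Detection: Transcreener HTRF after 30 min at room temperature.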
Abeta yeast res – qHTS for compounds that reverse cellular toxicity of Amyloid beta (A-beta) peptide in yeast: Primary Screen | Potency, µM (titrated, usually from 46.1 µM), usual class: activators | AID 1347071, 2019 | 410,000 compounds, 0.063% hits | yeast expressing A-beta42, growth rescue, OD600, 48 h; response scale: 0% DMSO, 100% iron-clioquinol control; further: nearly all actives have a fitted effect of over 55% in size
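Yeast growth medium received pinned compounds, then yeast cells expressing toxic A-beta were added; plates incubated at 30 C for 48 hr. Growth read as absorbance at 600 nm, normalized to DMSO and equimolar FeCl3 plus clioquinol controls.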
Active calls of the source: *. An excerpt weighted towards active compounds, which were near 3.6% of everything screened. Unless noted, the call rests on the fitted dose curve; in most records, active means well fitted curve in the direction sought with a large enough effect; inconclusive means small, poorly fitted or top-dose-only effect, or another doubt; inactive means no such curve, though single readings can be large; an effect the other way counts as inactive or inconclusive. Potency means the concentration at half of the fitted maximal effect.

Results for Cc1ccc(Cc2c(C)[nH]c(=S)[nH]c2=O)cc1 ?
ClpP mod: -1%; FUS yeast rescue: inactive; aSyn yeast inh: -7%; TDP43 rescue: 1%; MmCpn inh: 1%; Abeta yeast res: inactive

How did NC(=O)c1sc2nc(N3CCOCC3)c3c(c2c1N)CCCC3 do in these assays?
ClpP mod: 16µM*; FUS yeast rescue: inconclusive; aSyn yeast inh: 14%; TDP43 rescue: 17%; MmCpn inh: -11%; Abeta yeast res: inactive

Results for O=[N+]([O-])c1ccc(O/N=[N+](\[O-])N2CCN(c3ccccc3)CC2)c([N+](=O)[O-])c1 ?
aSyn yeast inh: -43%

Results for CCc1ccc2nc(N(Cc3cccnc3)C(=O)c3cccs3)sc2c1 ?
ClpP mod: 0%; FUS yeast rescue: inactive; TDP43 rescue: 32µM*; Abeta yeast res: inactive

How did CCOc1ccccc1NC(=O)NNC(=O)c1ccc2ccccc2c1 do in these assays?
ClpP mod: 32µM*; FUS yeast rescue: inactive; aSyn yeast inh: 2%; TDP43 rescue: 17%; MmCpn inh: 0%; Abeta yeast res: inactive

How did O=C(NCc1ccccc1Cl)c1c2c(nc3ccccc13)C(=O)N(C1CCCCC1)C2 do in these assays?
ClpP mod: -17%; FUS yeast rescue: inactive; TDP43 rescue: 7%; Abeta yeast res: inactive

How did N#Cc1cc(-c2ccccc2)nc(Oc2ccccc2)n1 do in these assays?
ClpP mod: 2%; FUS yeast rescue: inactive; aSyn yeast inh: 13%; TDP43 rescue: inconclusive; MmCpn inh: -1%; Abeta yeast res: inactive

What do the screens show for `CCN(CC)S(=O)(=O)c1ccc(N2CCOCC2)c(NC(=O)c2ccc(C#N)cc2)c1`?
ClpP mod: -4%; FUS yeast rescue: 28µM*; aSyn yeast inh: 2%; TDP43 rescue: 1%; MmCpn inh: 0%; Abeta yeast res: inactive

Results for COc1ccc(-c2cc(C3CCN(c4ccc(C(C)=O)cc4[N+](=O)[O-])CC3)[nH]n2)cc1 ?
ClpP mod: 3%; FUS yeast rescue: inactive; aSyn yeast inh: 1%; TDP43 rescue: -2%; MmCpn inh: -3%; Abeta yeast res: inconclusive

How did COP(=O)(OC)C(NC(=O)OCc1ccccc1)C(C)C (centres undefined) do in these assays?
FUS yeast rescue: inactive

How did COc1ccc(CNS(=O)(=O)c2cc(C(=O)Nc3cc(Cl)cc(Cl)c3)ccc2F)cc1 do in these assays?
ClpP mod: -20%; FUS yeast rescue: inactive; TDP43 rescue: 14µM*; Abeta yeast res: inactive

Results for O=c1c2ccccc2nc2n1CCCN2 ?
FUS yeast rescue: inactive; aSyn yeast inh: -5%; TDP43 rescue: 14%; MmCpn inh: -2%; Abeta yeast res: inactive

What do the screens show for `ON=C1c2ccccc2-c2ccc(Br)cc21`?
ClpP mod: 1%; aSyn yeast inh: -8%; TDP43 rescue: 3.2µM*; Abeta yeast res: inactive

Results for COc1ccc(/C=C/C(=O)c2cc(C(=O)/C=C/c3ccc(OC)cc3)c(O)cc2O)cc1 ?
ClpP mod: -2%; aSyn yeast inh: -7%

What do the screens show for `CCOC(=O)c1c(NC(=O)Nc2ccccc2)sc(C)c1C`?
ClpP mod: 20µM*; aSyn yeast inh: -10%; TDP43 rescue: inconclusive; MmCpn inh: -3%; Abeta yeast res: inactive

Results for O=C(COC(=O)C1(c2ccccc2F)CCCC1)NC1CCS(=O)(=O)C1 (centres undefined) ?
ClpP mod: 28µM*; FUS yeast rescue: inactive; aSyn yeast inh: -1%; TDP43 rescue: -14%; MmCpn inh: 0%; Abeta yeast res: inactive

How did C=CCn1c(C)cc(C(=O)CSc2nnc(NCc3ccccc3)s2)c1C do in these assays?
ClpP mod: 1%; FUS yeast rescue: inactive; aSyn yeast inh: 2%; TDP43 rescue: 11µM*; MmCpn inh: -2%; Abeta yeast res: inconclusive

What do the screens show for `N/C(=N\OC(=O)c1ccc(Br)cc1)c1ccccc1`?
ClpP mod: -1%; FUS yeast rescue: inactive; aSyn yeast inh: -25%; TDP43 rescue: inconclusive; MmCpn inh: 0%; Abeta yeast res: inactive

How did CC(C)CCOc1ccc(C(=O)NCC2OCCc3ccccc32)cc1 (centres undefined) do in these assays?
ClpP mod: -2%; FUS yeast rescue: inactive; TDP43 rescue: 0%; Abeta yeast res: inactive

What do the screens show for `COc1ccc(-n2cc(-c3ccccc3)c3c(NC4CCCC4)ncnc32)cc1`?
ClpP mod: inconclusive; FUS yeast rescue: inactive; TDP43 rescue: 22µM*; Abeta yeast res: inactive

What do the screens show for `COc1ccc(-c2csc3nc[nH]c(=O)c23)cc1OC`?
FUS yeast rescue: inactive; aSyn yeast inh: -3%; TDP43 rescue: -12%; MmCpn inh: -1%; Abeta yeast res: inactive

How did COc1ccc(C)cc1NC(=O)COC(=O)c1ccc([N+](=O)[O-])o1 do in these assays?
FUS yeast rescue: inactive; aSyn yeast inh: 2%; TDP43 rescue: 11µM*; MmCpn inh: 0%; Abeta yeast res: inactive

How did COc1ccc(/C(N)=N/OC(=O)c2ccco2)cc1 do in these assays?
FUS yeast rescue: inactive; aSyn yeast inh: -17%; TDP43 rescue: 18µM*; MmCpn inh: 0%; Abeta yeast res: inactive

Results for CCOc1ccccc1NC(=O)C(OC(=O)c1cnc(C)cn1)c1ccccc1 (centres undefined) ?
ClpP mod: 0%; FUS yeast rescue: inactive; aSyn yeast inh: 12%; TDP43 rescue: 18µM*; Abeta yeast res: inconclusive

Results for O=C(c1ccccc1)c1c[nH]c(C(=O)C(Cl)(Cl)Cl)c1 ?
FUS yeast rescue: inactive; aSyn yeast inh: 1%; TDP43 rescue: 12%; MmCpn inh: 0%; Abeta yeast res: inactive

What do the screens show for `c1ccc(-c2cn(-c3ccccc3)c3ncnc(N4CCCCC4)c23)cc1`?
FUS yeast rescue: inactive; aSyn yeast inh: -1%; TDP43 rescue: 18µM*; MmCpn inh: 2%; Abeta yeast res: inactive

Screening results (PubChem BioAssay)
